Out of some 330,000 compounds screened, about 5,800 (1.8%) were called active. The list comes from a sample in which actives are over-represented; it also holds similar structures and randomly drawn compounds. A number with no mark means an inactive call.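 How the source made its calls: active means inhibition above about 50% at the single tested dose (limit read from the data); inactive means the rest.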

The target of the experiment is Sentrin-specific protease 6 (Homo sapiens) (UniProt Q9GZR1). The experiment can be described thus: SENP6 protease inhibitors, primary screen, biochemical, luminescence, uHTS (AID 2599).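 Further: plate controls were DMSO wells with enzyme for no effect and DMSO wells lacking enzyme for full effect.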 Particulars: Recombinant SENP6 catalytic domain, aminoluciferin luminescence; at 10 µM; stronger effect = higher value.
Sentrin-specific protease 6 (Homo sapiens), sequence (Q9GZR1 628-1112 limits assumed): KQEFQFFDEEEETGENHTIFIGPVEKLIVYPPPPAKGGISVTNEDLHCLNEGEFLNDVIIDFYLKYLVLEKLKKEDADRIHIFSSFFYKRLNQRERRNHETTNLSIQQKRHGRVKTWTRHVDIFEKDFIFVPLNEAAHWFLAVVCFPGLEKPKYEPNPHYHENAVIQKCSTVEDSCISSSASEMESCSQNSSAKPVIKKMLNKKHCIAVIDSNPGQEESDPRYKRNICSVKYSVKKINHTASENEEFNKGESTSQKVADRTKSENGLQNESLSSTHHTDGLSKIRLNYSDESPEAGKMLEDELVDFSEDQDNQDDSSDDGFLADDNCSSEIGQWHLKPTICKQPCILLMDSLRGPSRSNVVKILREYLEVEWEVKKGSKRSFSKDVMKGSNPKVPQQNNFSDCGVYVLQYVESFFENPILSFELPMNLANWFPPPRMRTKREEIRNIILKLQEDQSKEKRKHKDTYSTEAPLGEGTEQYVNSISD
In general, inhibition refers to the relative decrease from the control value, in per cent. In the case of `CN(C)c1ccc(-c2nnc(-c3cccnc3)o2)cc1`, the inhibition is 14.7%. The same measure for `Cc1ccc(-c2nc3ccccc3[nH]2)cc1N`: 91% (active); for `O=C(Nc1ccc(NC(=O)c2ccc3c(c2)OCO3)cc1)c1cccc(Cl)c1`: -11.5%; for `NC(N)=NCCCc1cn(CC(=O)N2CCNCC2)nn1`: -12%. For `COc1cc(/C=C/C(=O)OCC(=O)NC(=O)NCc2ccccc2)ccc1OCC#N`, the inhibition is -0.36%. With `Cc1ccc2cc(/C=N/Nc3ccc(C(=O)O)cc3)c(Cl)nc2c1`, the inhibition was -25%. The same measure for `O=C(COC(=O)c1ccncc1)c1ccccc1`: -26.7%. With `COc1ccc(C)cc1S(=O)(=O)Nc1cccc(Cl)c1Cl` the figure was -4.81%. The same measure for `Fc1ccc2nc(Nc3nc4c(s3)CCCC4)sc2c1`: 34.4%.

Take `Cc1sc(NC(=O)c2ccc3ncsc3c2)c(C(N)=O)c1C`: the inhibition was 71.4% (active). With `Cc1ccc(/C=C(\C#N)C(=O)Nc2cccc3ncccc23)o1` the figure was -57.2%; with `O=C(c1cccc(S(=O)(=O)Nc2ccccc2Cl)c1)N1CCN(C(=O)c2ccco2)CC1`, 0.095%. The same measure for `c1ccc2sc(NN=C3CCCC3)nc2c1`: 84.1% (active).

Take `Cn1cc[n+](C)c1COc1ccc(C=O)cc1`: the inhibition is -1.65%.

On to `O=C(O)c1cccc(N=NN2CCCCCC2)c1`, for which the inhibition was 90.2% (active). The same measure for `Cc1ccsc1C(=O)OCC(=O)c1cc(C)n(CC2CCCO2)c1C` (stereo unspecified): 97.8% (active); for `Cc1csc(OCC(=O)Nc2ccc(C)c(C)c2)n1`: -7.65%; for `O=c1ccc2cc(S(=O)(=O)Nc3ccccc3F)ccc2o1`: 16.4%. The same measure for `CC(=O)N(c1ccc2oc(=O)sc2c1)S(=O)(=O)c1ccc(C)cc1`: 15.9%; for `Cc1ccc2sc(NNC(=O)c3ccc4c(c3)OCCO4)nc2c1C`: 12.7%; for `COc1ccc(NC(=O)Nc2cccc3cccnc23)cc1`: 80.7% (active). The same measure for `N#Cc1ccccc1NC(=O)c1ccc2c(c1)OCO2`: -12.5%. As to `CCC(=O)Nc1ccc2nn(-c3ccc(F)cc3)nc2c1`, the inhibition was 76.9% (active). With `O=C1CCC(=O)N(c2ccccc2)N1` the figure was -18.9%; with `CC(C)c1ccccc1OCC(O)CN(CC(O)COc1cccc2ccccc12)C(C)C` (stereo unspecified), -38.4%; with `CC(CO)(CO)NC(=O)c1ccc(=O)[nH]n1`, -1.98%. The same measure for `O=C(c1cnccn1)N1CCN(S(=O)(=O)c2cccc(Cl)c2)CC1`: -6.78%; for `O=C(NCC1CCCO1)c1ccc(S(=O)(=O)Nc2ccc(F)cc2)cc1` (stereo unspecified): -0.148%; for `Cc1ccc(-c2cn(S(=O)(=O)c3cccc([N+](=O)[O-])c3)nc2N)cc1`: -7.28%. Regarding `Cc1noc(C)c1COc1ccc2ccc(=O)oc2c1`, the inhibition is -9.61%. The same measure for `c1ccc(C[C@H]2CNCCN2CCC23CC4CC(CC(C4)C2)C3)cc1`: 1.32%; for `COc1ccccc1-c1nnc(-c2ccc(F)cc2)o1`: 40.7%; for `O=C(Nc1ccncc1)c1cc2ccccc2o1`: 63.5% (active). Take `COc1ccc(NS(=O)(=O)c2cc(C(=O)Nc3ccccc3C(=O)O)ccc2C)cc1`: the inhibition is -2.27%. The same measure for `CC1(c2ccc(Cl)cc2)NC(=O)N(CC(=O)c2ccc3c(c2)OCO3)C1=O` (stereo unspecified): -6.26%; for `O=C(C(=O)N1CCc2ccccc2C1)c1c[nH]c2ccccc12`: -7.83%; for `Cc1ccc(C(=O)c2c(NC(=O)c3ccccc3)sc(C)c2C)cc1`: -6.69%. With `COc1cccc(NC(=O)COC(=O)c2ccc3ccccc3n2)c1` the figure was -3.74%; with `O=C(COC(=O)Cn1[nH]c(=O)c2ccccc2c1=O)Nc1ncc(Cl)cc1Cl`, -4.87%; with `CC(C)(C)CC(C)(C)NCC(O)COCCOc1ccc(Br)cc1` (stereo unspecified), 9.07%. On to `CCN(CC)CCCNC(=O)COc1ccc2oc3c(c2c1)CCCC3`, for which the inhibition was -9.52%. The same measure for `CC1=C/C(=N\OS(=O)(=O)c2ccccc2)C=CC1=O`: -4.19%; for `Cc1ccc(-n2cc3ccc([N+](=O)[O-])cc3n2)cc1`: 86.9% (active); for `COc1cc(C)nc(N2CCCC(C(=O)NCC(C)C)C2)n1` (stereo unspecified): -10.1%.

As to `O=C(c1cnn2ccccc12)N1CCc2ccccc21`, the inhibition is 51% (active). The same measure for `CCN(C(=O)CSc1cccc[n+]1[O-])c1ccccc1`: -15.1%; for `C(=N\Nc1ccc2ccccc2n1)/c1ccc2c(c1)OCO2`: 91.4% (active). With `COC(=O)c1c(NC(=O)c2ccccc2F)sc2c1C(C(=O)OC)CC2` (stereo unspecified) the figure was -5.07%; with `Cc1nn(C)c(C)c1NS(=O)(=O)c1ccc(OC(F)(F)F)cc1`, 5.85%. With `CCn1c(SCC(=O)Nc2ccc(Br)cc2)nc2sc3c(c2c1=O)CCN(C)C3` the figure was 12.7%; with `O=C(Nc1ccc(-c2csc(Nc3cccc(C(F)(F)F)c3)n2)cc1)c1cccc(C(F)(F)F)c1`, -9.78%. Regarding `COc1cc(C(=O)NCC2(c3ccccc3)CCCC2)ccc1OC(C)C`, the inhibition was 2.81%. With `Cn1cccc1C(=O)NC(=O)COC(=O)Cc1coc2ccc3ccccc3c12` the figure was -4.09%; with `Cc1cc(Nc2cccc(C)c2C)n2ncnc2n1`, -7.33%; with `O=C(Nc1ccc2c(c1)CCC2)c1cccc(S(=O)(=O)Nc2ccccc2Cl)c1`, 58.9% (active). With `CN(CC(=O)Nc1ccc(Cl)cc1)CC(=O)Nc1cccc2ccccc12` the figure was -2.99%.

On to `Cc1[nH]c(C)c(S(=O)(=O)N2CCC(C)CC2)c1C(=O)N1CCCC1`, for which the inhibition is 0.187%. With `O=C(Nc1ccc(N2CCOCC2)cc1)c1ccc2c(c1)OCO2` the figure was 25.4%.

For the molecule `CCOc1cnc(C(=O)NNC(=O)c2ccccc2Br)o1`, the inhibition is -9.25%.

Turning to `O=C(c1ccc(F)cc1)c1cn(Cc2ccc(F)cc2)c2cc3c(cc2c1=O)OCCO3`, the inhibition is -4.67%. For the molecule `O=C(Nc1cc2ccccc2oc1=O)C1CCCCC1`, the inhibition is 62.5% (active).
